Assay [1] can be described thus: inhibitors of TNFa-induced NFkB p65 translocation, primary screen, imaging, HUVEC, MLSMR starter and 10KST1 sets (AID 438;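 active = inhibition above 20% together with a positive visual image hit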;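 note: compound added about 3h40 before a 20 min TNFalpha stimulation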;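 for inhibition: signal is the nuclear over cytoplasmic p65 intensity ratio per well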). The conditions noted are these: HUVEC TNFa-induced p65 nuclear translocation; cell count: measured here: nuclei count (cytotoxicity indicator), at 2.08 µM; inhibition: at 2 µM, stronger effect = higher value, 0% TNFa-plus-vehicle, 100% no-TNFa wells.
The nature of assay [2]: inhibitors of mutant huntingtin aggregation, primary screen, imaging, exon1htt(103Q)mCFP cells, high-content imaging (AID 483).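 For nuclei count: percent of the per-plate median nuclei count of sample wells.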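 Note: compound exposure lasted 3 days before fixation.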 Conditions: exon1htt(103Q)mCFP cell line, aggregate imaging, at 2 µM; inhibition of aggregation: stronger effect = higher value; nuclei count: measured here: cell count, toxicity.
Assay [3] is described as follows: inhibitors of E-selectin induction by TNFa, primary screen, imaging, HUVEC, immunofluorescence, MLSMR starter and 10KST1 sets (AID 487;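 active = visually confirmed hit in the image check and inhibition above 20%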;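 for inhibition: signal is fraction of cell area covered by stained E-selectin grains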;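 for nuclei count: 100% = median nuclei count of all wells on the same plate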). The conditions noted are these: HUVEC TNFalpha-induced E-selectin immunofluorescence imaging, at 2 µM; inhibition: stronger effect = higher value; nuclei count: measured here: cell number, toxicity.
For assay [4], the target named is Voltage-gated potassium channel subunit beta-2 (Rattus norvegicus) (UniProt P62483). The assay is described as follows: KvBeta enzyme negative modulators, primary screen, biochemical, NADPH fluorescence (AID 622;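 active = fluorescence slope higher than the sample average by over 3 SD, cut at about -0.22 in these data, passing the limit was not always enough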;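 note: slope of raw intensity against log time taken from 70 to 1610 s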). Conditions: recombinant KvBeta, 4-cyanobenzaldehyde reduction, at 10 µM, stronger effect = higher value.
Voltage-gated potassium channel subunit beta-2 (Rattus norvegicus), sequence (P62483 whole entry, looked up): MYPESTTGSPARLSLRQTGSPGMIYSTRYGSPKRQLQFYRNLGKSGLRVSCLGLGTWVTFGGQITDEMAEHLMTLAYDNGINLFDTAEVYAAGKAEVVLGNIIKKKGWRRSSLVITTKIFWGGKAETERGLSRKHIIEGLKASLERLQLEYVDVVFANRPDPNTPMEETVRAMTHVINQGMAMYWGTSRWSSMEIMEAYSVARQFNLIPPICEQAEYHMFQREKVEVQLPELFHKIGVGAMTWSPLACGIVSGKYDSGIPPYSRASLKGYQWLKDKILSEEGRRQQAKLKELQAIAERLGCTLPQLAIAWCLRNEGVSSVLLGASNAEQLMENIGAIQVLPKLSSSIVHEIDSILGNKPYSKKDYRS
The target is the same in assay [5]. The assay is described as follows: KvBeta positive modulators, primary screen, biochemical, NADPH fluorescence (AID 623;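 active = NADPH fluorescence slope more negative than the mean of all samples by about 3 SD, 99.7% confidence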;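 note: fluorescence intensity change per second fitted from 20 to 320 s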). Conditions: Recombinant KvBeta, NADPH fluorescence decrease slope, 10 min; at 10 µM; stronger effect = lower value.
Assay [6] deals with Alpha-2C adrenergic receptor (Homo sapiens) (UniProt P18825). Briefly: modulators of alpha2C/GIRK thallium flux, primary screen, cell-based, HEK293 alpha2C/GIRK1/2 (AID 624;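 active = fluorescence slope after compound addition differing from the mean of all screened samples at 99.7% confidence, in either direction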;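 note: slope of fluorescence ratio to pre-addition baseline per second over 15 to 24 s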). The conditions noted are these: thallium flux BTC fluorescence, at 10 µM, actives lie on both sides.
Alpha-2C adrenergic receptor (Homo sapiens), sequence (P18825 whole entry, looked up): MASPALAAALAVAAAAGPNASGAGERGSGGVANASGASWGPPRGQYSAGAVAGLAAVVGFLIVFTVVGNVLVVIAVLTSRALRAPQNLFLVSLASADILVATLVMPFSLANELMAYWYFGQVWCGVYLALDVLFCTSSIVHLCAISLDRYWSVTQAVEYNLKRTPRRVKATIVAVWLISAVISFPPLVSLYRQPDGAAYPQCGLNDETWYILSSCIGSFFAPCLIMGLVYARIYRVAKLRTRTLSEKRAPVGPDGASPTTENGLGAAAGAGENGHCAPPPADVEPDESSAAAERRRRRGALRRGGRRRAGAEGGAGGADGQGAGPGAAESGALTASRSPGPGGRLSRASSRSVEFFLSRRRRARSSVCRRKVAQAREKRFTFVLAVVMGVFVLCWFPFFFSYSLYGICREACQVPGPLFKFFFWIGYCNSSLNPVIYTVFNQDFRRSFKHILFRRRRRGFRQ
The nature of assay [7]: inhibitors of Sendai virus-induced IRF3 signaling, primary screen, TLR/RLR signaling modifier project, cell-based, Sendai virus stimulus, luciferase, 10K MLSCN set (AID 602276;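 active = inhibition at or above 50% at 10 µM; inactive = inhibition below 50%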;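 note: firefly luciferase from ISG56 promoter only with Renilla not read in this screen; 0% = Sendai virus plus DMSO and 100% = medium plus DMSO without virus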). The conditions noted are these: HEK293 RL24 IRF3 luciferase reporter, at 10 µM, stronger effect = higher value. A general note: In a reporter assay the amount or activity of a reporter protein is the signal.
Assay [8] is described as follows: inhibitors of poly I:C-induced TLR3 signaling, primary screen, cell-based, poly I:C stimulus, luciferase, 10K MLSCN set (AID 602277;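 active = inhibition of the reporter signal at or above 50%; inactive = inhibition below 50%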). The conditions noted are these: HEK293-TLR3 RL24 IRF3 luciferase reporter, at 10 µM, stronger effect = higher value.

The record followed here is PubChem BioAssay.

Active and inactive are the calls of the source.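 Rule for the calls, unless noted: active = visual image review flags a hit and inhibition of aggregation exceeds 20%; inconclusive = visual hit but inhibition at or below 20%; inactive = no hit on visual image review.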

In the case of `Cc1ccc(-c2nnn(CC(=O)N(Cc3cccs3)C(C(=O)NC(C)(C)C)c3ccc(C)o3)n2)o1` (stereo unspecified), the cell count in assay [1] was found to be 675. The inhibition (usually the change of the read-out against control, counted positive when it falls) in assay [1] was -4% (inactive); in assay [3], -20.1% (inactive); in assay [7], 16.3% (inactive); in assay [8] it was 20.6% (inactive). In assay [2], the inhibition of aggregation is -2.3% (inactive). Also, the nuclei count in assay [2] came out at 136%; in assay [3], 137%. Further, the fluorescence slope in assay [4] was -0.361 (inactive). Moreover, the NADPH fluorescence slope in assay [5] is -2.9e-05 (inactive). For the same compound, the slope in assay [6] was 0.00454 (inactive).
Consider `CCC(=O)Nc1c(C#N)c2nc3ccccc3nc2n1-c1ccccc1C`, for which the cell count in assay [1] is 311. Besides, the inhibition in assay [1] was -1.9% (inactive); in assay [3], -20.8% (inactive); in assay [7] it was 12.6% (inactive); in assay [8], 21.8% (inactive). Further, the inhibition of aggregation in assay [2] is 11.4% (inactive). The nuclei count in assay [2] came to 83.9%; in assay [3] it was 95.9%. Besides, the fluorescence slope in assay [4] is -0.0512 (inactive). Further, in assay [5], the NADPH fluorescence slope was 7.8e-06 (inactive). In addition, the slope in assay [6] was 0.00349 (inactive).
For the compound `Cc1nc2ccc(S(=O)(=O)NC(C(=O)NCc3cccs3)C(C)C)cc2s1` (stereo unspecified), in assay [1], the cell count was 332. Further, the inhibition was -8.3% (inactive) in assay [1], -28.8% (inactive) in assay [3], -5.51% (inactive) in assay [7] and 14.4% (inactive) in assay [8]. Also, the inhibition of aggregation in assay [2] was 24.4% (inactive). Moreover, the nuclei count in assay [2] stood at 88.7%; in assay [3], 106%. Further, the fluorescence slope in assay [4] was -0.612 (inactive). The NADPH fluorescence slope in assay [5] was -5.2e-05 (inactive). Moreover, in assay [6], the slope is 0.00687 (inactive).
On to `Clc1cccc(Nc2c3c(nc4ncnn24)CCC3)c1`, for which the cell count in assay [1] is 416. Also, the inhibition was 6% (inactive) in assay [1], 14.9% (inactive) in assay [7] and 30.2% (inactive) in assay [8]. Further, in assay [2], the inhibition of aggregation is -33.4% (inactive). The figures for the nuclei count in assay [2] and in assay [3] were 36% and 145%, respectively. Further, the fluorescence slope in assay [4] was -0.63 (inactive). The NADPH fluorescence slope in assay [5] was -2.2e-07 (inactive). Besides, the slope in assay [6] was 0.00604 (inactive).
For `Cc1nc2ccc(S(=O)(=O)NCC(=O)N3CCCCC3)cc2s1`, the cell count in assay [1] came out at 277. In addition, the inhibition was -3% (inactive) in assay [1], 27.3% (inactive) in assay [3], -10.6% (inactive) in assay [7] and -1.82% (inactive) in assay [8]. In assay [2], the inhibition of aggregation is 11.4% (inactive). Moreover, the nuclei count in assay [2] was found to be 79.6%; in assay [3] it was 94.4%. Also, the fluorescence slope in assay [4] was -0.488 (inactive). For the same compound, in assay [5], the NADPH fluorescence slope is -4.1e-05 (inactive). Further, the slope in assay [6] was 0.00708 (inactive).
Regarding `CSCSC1=C(C#N)C(c2ccc(Cl)cc2)C(C(C)=O)=C(C)N1` (stereo unspecified), the cell count in assay [1] stood at 324. For the same compound, the inhibition in assay [1] was -1% (inactive); in assay [3] it was -47.6% (inactive); in assay [7], 10.5% (inactive); in assay [8] it was 23.2% (inactive). For the same compound, the inhibition of aggregation in assay [2] is -2.2% (inactive). The nuclei count in assay [2] was 112%; in assay [3], 102%. Further, in assay [4], the fluorescence slope was -0.451 (inactive). Further, the NADPH fluorescence slope in assay [5] was -0.00017 (inactive). Moreover, the slope in assay [6] is 0.00657 (inactive).
For the compound `CN(Cc1ccccc1)C(=O)c1ccc2c(c1)OCO2`, the cell count in assay [1] was 414. The results for the inhibition in assay [1], in assay [7] and in assay [8] were 10.6% (inactive), 2.22% (inactive) and -20.3% (inactive), respectively. Also, the inhibition of aggregation in assay [2] is -8.8% (inactive). Further, the nuclei count is 108% in assay [2] and 156% in assay [3]. The fluorescence slope in assay [4] was -0.595 (inactive). Also, in assay [5], the NADPH fluorescence slope is -2e-05 (inactive). Also, the slope in assay [6] is 0.0038 (inactive).
For the compound `CCOc1cccc(C(=O)N(Cc2ccco2)C2CCS(=O)(=O)C2)c1` (stereo unspecified), the cell count in assay [1] turned out to be 609. The inhibition was 9.6% (inactive) in assay [1], -9.8% (inactive) in assay [3], 11.5% (inactive) in assay [7] and 13.7% (inactive) in assay [8]. In assay [2], the inhibition of aggregation was 2.4% (inactive). Moreover, the results for the nuclei count in assay [2] and in assay [3] were 107% and 110%, respectively. Also, the fluorescence slope in assay [4] is -0.342 (inactive). Also, the NADPH fluorescence slope in assay [5] is -6.1e-05 (inactive). For the same compound, the slope in assay [6] is 0.00467 (inactive).
